The whole screen tested about 5,500 compounds, of which about 2,000 (36%) were called active. Inconclusive results (about 18%) are left out. Cut-off read from the data, not from the text of the source: active = normalized growth mostly below about 0.91 (no sharp cut-off); inconclusive = no clear call, values can overlap the other calls; inactive = mostly above about 0.92. Some of the results follow.
Assay: chemical genetic growth profiling, strain panel (AID 1159580);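 note: tested at 20 µM; growth read once vehicle control cultures reached saturation at 30 °C; 1 = growth at the plate median or of vehicle wells; lower values mean less growth of the strain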
Settings: S. cerevisiae deletion strains, growth OD

Measured: normalized growth

C=C[C@@]1(C)CC(=O)[C@@]2(O)[C@](C)(O1)[C@@H](O)[C@@H](O)C1C(C)(C)CC[C@H](O)[C@@]12C (stereo partly drawn)
inactive: locus YHR030C, strain SLT2, active compounds read low 0.962 | locus YHR079C, strain IRE1, active compounds read low 0.971 | locus YJL095W, strain BCK1, active compounds read low 0.989 | locus YJR066W, strain TOR1, active compounds read low 0.957 | locus YLR113W, strain HOG1, active compounds read low 0.992 | locus YNL183C, strain NPR1, active compounds read low 0.995 | locus YOR231W, strain MKK1, active compounds read low 0.992 | locus YPL256C, strain CLN2, active compounds read low 0.976

Reference: PubChem BioAssay AID1159580 (chemical genetic matrix, 2015)
